According to PubChem BioAssay (NCATS):
Records with an inconclusive call do not appear. Values without a mark were called inactive. The source made the active and inactive calls. The call rests on the fitted dose curve; in most records, active means well fitted inhibition curve with a large enough effect; inconclusive means small, poorly fitted or top-dose-only effect; inactive means no such curve, though single readings can be large or run the other way.

Experiment: Primary qHTS for inhibitors of nuclear receptor binding SET domain protein 2 (NSD2) in an RCH-ACV wild type WT cells (2C) (AID 1645877); further: nearly all actives have a fitted effect of over 70% in size
Details: RCH-ACV (leukaemia line) NSD2 WT (2C) viability, CellTiter-Glo, 72 h; series mostly up to 44.9 µM; activity change, negative = cell killing: at the top concentration
On the % scale 0 is the no-effect control and ±100 the full control effect; potency means the concentration at half of the fitted maximal effect.

Structure (SMILES) | activity change, negative = cell killing [%] | outcome | Potency
c1ccc(CNCCNCc2ccccc2)cc1 | -10.2 | – | –
NC(=O)CC[C@@H]1NC(=O)[C@H](Cc2ccccc2)NC(=O)[C@H](Cc2ccc(O)cc2)NC(=O)CCSSC[C@@H](C(=O)N2CCC[C@H]2C(=O)N[C@@H](CCCN=C(N)N)C(=O)NCC(N)=O)NC(=O)[C@H](CC(N)=O)NC1=O | – | inactive | –
CNC(=O)CN(CCN(CCN(CC(=O)[O-])CC(=O)NC)CC(=O)[O-])CC(=O)[O-].O.[Gd+3] | – | inactive | –
NCCc1ccn[nH]1 | – | inactive | –
CCC(C(=O)OCCN(CC)CC)c1ccccc1 (stereo not given) | 6.93 | – | –
OC[C@H]1O[C@@H](n2cnc3c(=S)nc[nH]c32)[C@H](O)[C@@H]1O | – | – | 422 nM (active)
CN1CCC[C@@H]1c1cccnc1 | -4.42 | – | –
OC[C@H]1O[C@H](O[C@]2(CCl)O[C@H](CCl)[C@@H](O)[C@@H]2O)[C@H](O)[C@@H](O)[C@H]1Cl | – | – | inactive
Cc1cc2c(cc1CC(=O)c1sccc1S(=O)(=O)Nc1onc(C)c1Cl)OCO2 | – | – | inactive
CC1(C)OC[C@@H](COC(=O)CCc2ccc(OC[C@@H](O)CNCCNC(=O)N3CCOCC3)cc2)O1 | 1.92 | – | –
CCCCCCC[N+](CC)(CC)CCCCc1ccc(Cl)cc1 | – | – | 1880 nM (active)
Cc1c(N(C)CS(=O)(=O)O)c(=O)n(-c2ccccc2)n1C | – | inactive | –
NC(=O)c1cc[n+](CC2=C(C(=O)[O-])N3C(=O)[C@@H](NC(=O)Cc4cccs4)[C@H]3SC2)cc1 | -11.2 | – | –
COc1cc(C(=S)N2CCOCC2)cc(OC)c1OC | -14 | – | –
NC(CO)(CO)CO | 2.89 | – | –
CC[C@@H](CO)NCCN[C@@H](CC)CO | -0.951 | – | –
CC(O)(P(=O)(O)O)P(=O)(O)O | 9.55 | – | –
Cc1c(C)n(Cc2ccccc2)c2ccc(C(=O)OCCN(C)C)cc12 | – | – | 9440 nM (active)
CC(=O)Nc1c(I)cc(I)c(C(=O)O)c1I | -8.74 | – | –
OCc1ccccc1O | -0.936 | – | –
